Each structure is given as a SMILES string.

For this assay, the target named is Torsin-1A-interacting protein 2 (Homo sapiens) (UniProt Q8NFQ8). Description: small molecules binding lysate-expressed LULL1 – cell lysate, human LULL1 lysate, 635/667 nm fluorescence, primary screen (AID 1092).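 Further: probe is lysate of COS7 cells overexpressing human LULL1; score merges per-feature 667 nm fluorescence with signal-to-noise.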 The note with it: small-molecule microarray, hLULL1 lysate binding, 635 nm fluorescence; higher = more signal.
Sequence of Torsin-1A-interacting protein 2 (Homo sapiens) (Q8NFQ8 whole entry, looked up): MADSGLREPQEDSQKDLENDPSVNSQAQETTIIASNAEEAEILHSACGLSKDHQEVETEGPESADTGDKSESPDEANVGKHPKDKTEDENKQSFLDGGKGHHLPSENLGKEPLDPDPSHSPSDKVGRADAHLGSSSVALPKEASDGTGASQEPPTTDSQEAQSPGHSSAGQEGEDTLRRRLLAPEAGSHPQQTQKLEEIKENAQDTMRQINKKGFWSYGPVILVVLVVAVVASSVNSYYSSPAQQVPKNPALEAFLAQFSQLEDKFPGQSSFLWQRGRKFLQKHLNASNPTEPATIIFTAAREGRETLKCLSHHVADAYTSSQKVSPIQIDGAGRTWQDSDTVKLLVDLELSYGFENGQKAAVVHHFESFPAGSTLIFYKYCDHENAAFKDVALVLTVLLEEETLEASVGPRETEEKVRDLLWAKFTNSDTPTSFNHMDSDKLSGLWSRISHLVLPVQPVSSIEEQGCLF
`COC(=O)[C@@]1(Cc2ccc(F)cc2)[C@H]2c3cc(C(=O)N4CCCC4)n(CCc4c[nH]c5ccc(OC)cc45)c3C[C@H]2CN1C(=O)c1ccccc1`: the composite z-score was 3.37.

Consider `COCCOC(=O)N1C(=O)[C@@]2(c3cc(C#CC4(O)CCCCCC4)ccc31)[C@H](C(=O)N1CCCCCCC1)[C@H]1C(=O)O[C@H](c3ccccc3)[C@H](c3ccccc3)N1[C@@H]2c1ccc(OCCO)cc1`, for which the composite z-score came to 3.7. The compound `COC(=O)Cn1c(C(=O)N2CCCC2)cc2c1C[C@H]1CN(C(=O)c3ccccc3)[C@@](Cc3ccc(F)cc3)(C(=O)OC)[C@@H]21` showed a composite z-score of 2.03. In turn, `NC(=O)N1C(=O)C2C(C1=O)C1C=C(c3ccc(CO)cc3)C2C(C2CC2)N1Cc1sc2ccccc2c1Cl` (stereo not drawn) returned a composite z-score of 2.68. Compound `CC=CC(O)C1C=CC2C(=O)N(C)C(=O)C2N1Nc1ccc([N+](=O)[O-])cc1[N+](=O)[O-]` (stereo not drawn) came in with a composite z-score of 3.57. Compound `CN(C)CCCNC(=O)[C@@]1(c2ccc([N+](=O)[O-])cc2)CC(=O)N(CC23CC4CC(CC(C4)C2)C3)[C@@H]1c1ccc(CO)cc1` came in with a composite z-score of 3.39. The result for `C=CC1c2cc(O)c(OC)cc2CCN1Cc1sc2ccccc2c1Cl` (stereo not drawn) reads 2.49; that for `CC(C)C(=C=CC[C@@H](O)c1ccccc1OCCO)C[C@@H](O)COCc1ccccc1`, 1.16; that for `C=CCN1C(=O)[C@]2(CC=C)N=C(c3ccc(OCCCO)cc3)O[C@@H]2c2ccccc21`, 3.13. `Cc1ccc(S[C@]2(C(=O)NCc3ccccc3)CC(=O)N(C(C)C)[C@@H]2c2ccc(CO)cc2I)cc1`: the composite z-score came out at 1.73. As to `CO[C@H]1O[C@H](CO)[C@@H](OC(=O)Nc2ccc(C(F)(F)F)cc2)[C@H](OC(=O)Nc2ccc3c(c2)OCO3)[C@H]1OC(=O)Nc1ccc2c(c1)OCO2`, the composite z-score worked out at 3.03. For `CN1C2C=C(CCCO)C(C3C(=O)N(C(N)=O)C(=O)C32)C1c1cccs1` (stereo not drawn) the value was 0.502; for `COC(=O)C(CC#Cc1ccc2c(c1)[C@]1(C(=O)N2)[C@H](C(=O)O)[C@H]2C(=O)O[C@H](c3ccccc3)[C@H](c3ccccc3)N2[C@@H]1c1ccccc1OCCO)C(=O)OC`, 3.04; for `CC(C)CCC[C@@H](C)[C@H]1CC[C@@]2(C)C3=C(CC[C@]12C)[C@@]1(C)CC[C@H](OC(=O)c2ccc(Br)cc2)C(C)(C)C1CC3` (stereo partly drawn), 0.172. Compound `Cc1ccc(S[C@]2(C(=O)NCCN3CCOCC3)CC(=O)N(Cc3ccccc3C(F)(F)F)[C@@H]2c2ccc(CO)cc2I)cc1` displayed a composite z-score of 1.2. `CCCCN1CC=CC23O[C@@H]4C=CCOC(=O)[C@@H]4[C@H]2C(=O)N(CCCO)[C@@H]3C1=O` (stereo partly drawn) came in with a composite z-score of 2.41.

In turn, `C=C[C@@H](C)[C@H](OC(=O)Nc1ccc(SC)cc1)c1ccc(OCCO)cc1` displayed a composite z-score of 0.721.

`O=c1cccc(-c2cccc(Cl)c2)o1` showed a composite z-score of 0.0149. For `Cc1ccc(S[C@]2(C(=O)NCC(F)(F)F)CC(=O)N(Cc3ccccc3)[C@@H]2c2ccc(CO)cc2)cc1` the value was 2.06; for `COc1ccc([Si](C)(C)[C@H]2[C@H](CC(=O)N3Cc4ccccc4C[C@H]3CO)O[C@@]3(C(=O)N(Cc4cccc(N5CCCCC5=O)c4)c4ccccc43)[C@@H]2C)cc1`, 1.79; for `O=C1OCC=C[C@H]2OC34C=CCN(Cn5nnc6ccccc65)C(=O)[C@H]3N(CCCCCCO)C(=O)[C@@H]4[C@@H]12` (stereo partly drawn), 1.29. In turn, `COCCOC(=O)N1C(=O)[C@@]2(c3cc(C#Cc4ccc(OC)cc4)ccc31)[C@H](C(=O)N1CCN(c3ncccn3)CC1)[C@H]1C(=O)O[C@H](c3ccccc3)[C@H](c3ccccc3)N1[C@@H]2c1ccccc1OCCO` gave a composite z-score of 2.17. For `O=C1C2C=CC(C(O)c3cc(C(F)(F)F)cc(C(F)(F)F)c3)N(Nc3ccc([N+](=O)[O-])cc3)C2C(=O)N1c1ccccc1` (stereo not drawn) the value was 3.47. In turn, `CCOC(=O)C[C@H]1[C@H](OC(=O)Cc2ccc3c(c2)OCO3)[C@@H](NC(=O)Cc2ccc(OC)cc2)c2cc(OCCCO)ccc2N1C(=O)c1ccccc1` showed a composite z-score of 1.37. For `O=C1NCC(=O)N2[C@@H]1C[C@@H](C(=O)O)[C@H]2c1ccc(O)cc1` the value was 2.6; for `C=C(COC)/C(=C/C[C@@H](OC(=O)c1ccncc1)c1cccc(OCCO)c1)c1cnc2ccccc2c1`, 2.2.

Regarding `CCOC(=O)C[C@H]1[C@H](OC(=O)c2ccccc2-c2ccccc2)[C@@H](NC(=O)c2ccc3ccccc3n2)c2cc(OCCCO)ccc2N1C(=O)c1ccc2ccccc2n1`, the composite z-score was 0.84. `[N-]=[N+]=NCc1ccccc1C[C@]1(C(=O)NCC(O)CO)N=C(c2ccc(OCCCO)cc2)O[C@H]1c1ccccc1CN=[N+]=[N-]` (stereo partly drawn): the composite z-score turned out to be 3.6.

Values taken from PubChem BioAssay.
